Test results from ChEMBL document CHEMBL3433997, “St. Jude Leishmania screening dataset” (2016).

molecular target: Glucose transporter (Leishmania mexicana) (UniProt O61059); experiment: ST_JUDE_LEISH: Cytotoxicity at 2uM final concentration against transgenic Leishmania Mexicana promastigotes LmGT2 that are glucose transport deficient and complemented with the L. Mexicana glucose transporter 2. Activity is measured by DNA content using SYBR green in vitro; assay type: functional

SMILES	inhibition [%]
CCN(C)CCCn1c(N(C)C)nc2cc(-n3cnc4cc(-c5ccc(Cl)cc5)sc4c3=O)ccc21	3.62
CN(C)C(CNC(=O)c1cc(-c2ccncc2)c(-c2ccc(NC(=O)Nc3cccc(F)c3)cc2)o1)c1ccccc1 (stereo not given)	0.6
COc1cc2ncnc(Nc3ccc(OCc4ccccc4Br)c(Cl)c3)c2cc1OC	6.38
COc1ccc(-c2nc3cccnc3n2CC(=O)Nc2cc(Cl)c(Cl)cc2Cl)c(OC)c1	-2.74
O=C(Nc1cccc(Cl)c1Cl)N1CCc2cc3nccc(N4CCN5CCC[C@H]5C4)c3cc21	3.39
CCOc1ccc(C(C)NC(=O)Nc2ccccc2)cc1OCC (stereo not given)	2.96
COc1ccc2[nH]c(C)cc(=NN=Cc3ccc(F)cc3)c2c1	1.88
COc1ccc(O)c(C(=O)NCCc2ccc(OC)c(-c3ccc(C(C)(C)C)cc3)c2)c1	4.69
COc1ccc(CCN(C)CCc2ccc(NC(=O)c3cccc4c(=O)c5ccccc5sc34)cc2)cc1	0.2
O=C(Nc1ccc(OC2CCN(Cc3ccc(F)cc3)C2)cc1)c1cccs1 (stereo not given)	-0.11
CN1CCC(C(=O)Nc2cccc(-c3ccc(-c4nc5ccccc5[nH]4)cc3)c2)CC1	1.04
CCOC(=O)CNC(=O)N(CCN(Cc1ccccc1)C(=O)NCC(=O)OCC)Cc1ccccc1	1.35
Cc1ccc([N+](=O)[O-])cc1NC(=O)N(CC(O)c1ccccc1)C1CCCCC1 (stereo not given)	2.38
COc1cc(NC(=O)c2cccc([N+](=O)[O-])c2)cc(S(=O)(=O)c2ccc(Cl)cc2)c1	0.68
CC(=O)c1sc(NC(=O)Nc2ccc(C)cc2C)nc1C	3.63
CCCCNCC(O)COc1ccccc1-c1ccc(N/N=C/c2cccc3ccccc23)nn1 (stereo not given)	1.78
COc1ccc(NC(=O)C2c3ccccc3C(=O)N(CC(C)C)C2c2cccs2)cc1OC (stereo not given)	0.28
O=C(NCCc1ccccc1)[C@H](Cc1ccccc1)Nc1ccnc(NCC2CCCCC2)n1	0.61
Clc1ccc2c(NCCCCCCCCNc3ccnc4cc(Cl)ccc34)ccnc2c1	1.88
COc1cc2nc(N3CCC(CNC(=O)c4ccc(-c5ccc(C(F)(F)F)cc5)cc4)CC3)nc(N)c2cc1OC	-0.23

SMILES	inhibition [%]
O=C(Nc1ccccc1O)c1ccc(Oc2cccc(C(=O)Nc3ccccc3O)c2)cc1	1.13
COc1cc(Cl)c(C)cc1N(Cc1ccccc1-c1ccccc1)S(=O)(=O)c1ccc(C(F)(F)F)cc1	0.43
Cn1ccc(C(=O)Nc2ccc3c(c2)CN(Cc2ccc(N4CCCC4)o2)CCC3)n1	-0.65
COc1ccc(-c2ccc(NC(=O)c3cccs3)cc2)cc1CN1CCCN(C)CC1	-1.12
COc1ccc(NC(=O)[C@H](CC(C)C)Nc2cc(C)nc(Nc3ccccc3)n2)cc1	14.9
CC(CCc1ccccc1)NCC(O)c1cccc([N+](=O)[O-])c1 (stereo not given)	1.35
Oc1ccc(CCNCCCCCCNCCCc2ccc(Cl)cc2)cc1O	4.05
Cn1c(Cc2ccccc2)nnc1Sc1ccc(C#N)c([N+](=O)[O-])c1	-3.07
CN1CCC(C(=O)Nc2cccc(-c3cccc(-c4nc5cc(F)ccc5[nH]4)c3)c2)CC1	6.69
Cc1ccc(Nc2nc3cc(Nc4ccnc(Nc5cccc(CS(C)(=O)=O)c5)n4)ccc3o2)cc1	0.38
COc1ccc2nccc(N3CCN(CCNCc4ccc5c(n4)NC(=O)CS5)CC3)c2n1	0.07
COc1cccc(-c2cc(C(=O)NC3CCC(N4CCC(c5ccccc5C)CC4)CC3)[nH]n2)c1 (stereo not given)	5.13
Cc1[nH]c(C)c(-c2ccc(-c3cccc(OC(F)(F)F)c3)nc2)c(=O)c1Cl	-0.63
CC(=NNC(N)=O)C1=C(O)C(c2ccccc2)N(C2CCCCC2)C1=O (stereo not given)	-0.27
O=S(=O)(Nc1cccc(CCN2CCC(N3CCCCC3)CC2)c1)c1ccc2c(c1)OCCO2	8.66
CCN1CCN(c2cc(C)c3cc(NC(=O)C=Cc4cccc(OC)c4OC)ccc3n2)CC1	1.27
COc1ccc2ncc(F)c(CCN3C4CCC3CC(NCc3ccc5c(c3)OCCO5)C4)c2n1 (stereo not given)	79.2
Cn1cncc1C(=O)Nc1cccc(-c2ccc(-c3nc4ccccc4[nH]3)s2)c1	4.94
Nc1ccc2[nH]cc(C3CCN(CC4CCC(NC(=O)/C=C/c5ccccc5Cl)CC4)CC3)c2n1 (stereo not given)	2.48
COc1ccc(-c2cccc(CNC3CCN(CC4Cn5c(=O)ccc6ccc(F)c4c65)CC3)c2)cc1 (stereo not given)	8.16
